aSyn rescue: alpha-synuclein toxicity inhibition in yeast; Yeast expressing alpha-synuclein, growth rescue, BacTiter-Glo, 24 h; Potency, µM (doses to about 46.1 µM), without a hit: top-dose growth rescue (activation), usual class: activators; 370,000 tested, 0.14% active; also: % of control where 0% means no effect; nearly all actives have a fitted effect of over 65% in size
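Rescue of yeast growth: cells expressing toxic alpha-synuclein, induced in galactose at OD600 0.02, incubated with compound 24 h at 30 C. ATP luminescence quantified growth; inhibitors of toxicity appear as activators.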
Abeta rescue: A-beta toxicity reversal in yeast | yeast expressing A-beta42, growth rescue, OD600, 48 h; response scale: 0% DMSO, 100% iron-clioquinol control | Potency, µM (top dose mostly 46.1 µM), actives largely listed as activators | 410,000 tested, 0.063% active; also: nearly all actives have a fitted effect of over 55% in size
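Yeast growth medium received pinned compounds, then yeast cells expressing toxic A-beta were added; plates incubated at 30 C for 48 hr. Growth read as absorbance at 600 nm, normalized to DMSO and equimolar FeCl3 plus clioquinol controls.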
FUS suppressor: rescues growth of FUS-expressing yeast; S. cerevisiae FUS-expressing, growth rescue, OD600, 24 h; Potency, µM (series often up to 76.6 µM), hits mostly activators; 390,000 tested, 0.24% active;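 also: plate controls were DMSO vehicle for no effect and reference control for full effect; nearly all actives have a fitted effect of over 55% in size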
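Toxicity suppression screen in FUS-yeast. Cells induced with 2% galactose, starting OD 0.005, treated 24hr at 30C with compounds at multiple final concentrations; growth by OD600.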
MBNL1 CUG block: MBNL1-poly(CUG) RNA binding inhibition; AID 2675; Potency, µM (highest dose often 57.5 µM), inactives show at the top dose activity change, negative = inhibition, most hits filed as inhibitors; 280,000 tested, 0.036% active; TR-FRET MBNL1-His/biotin-(CUG)12 binding, 665/545 ratio; Q9NR56; active = well fitted inhibition curve with a large enough effect in the signal ratio, with a control signal flat, not every such curve was filed as active; inconclusive = small, poorly fitted or top-dose-only effect, or effect the other way, or a change in a side signal; inactive = no such curve, though single readings can be large or run the other way; the % refers to the signal ratio; also: % is scaled to controls: 0 for no effect and ±100 for the full control effect
Target sequence (Q9NR56 whole entry, looked up): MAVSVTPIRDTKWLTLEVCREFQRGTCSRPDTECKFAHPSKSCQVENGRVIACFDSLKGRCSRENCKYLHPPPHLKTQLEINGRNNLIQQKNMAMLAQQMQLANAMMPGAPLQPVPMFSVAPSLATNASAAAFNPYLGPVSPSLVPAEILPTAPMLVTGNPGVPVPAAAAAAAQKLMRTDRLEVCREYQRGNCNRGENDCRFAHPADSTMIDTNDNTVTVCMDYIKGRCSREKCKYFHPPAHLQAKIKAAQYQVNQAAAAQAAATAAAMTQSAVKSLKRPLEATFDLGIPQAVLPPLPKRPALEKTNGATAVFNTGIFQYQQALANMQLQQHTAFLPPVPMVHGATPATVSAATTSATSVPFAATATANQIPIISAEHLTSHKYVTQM
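His-tagged MBNL1 binding to biotinylated (CUG)12 RNA was measured by TR-FRET using terbium anti-His antibody (0.055 ng/ul final) and streptavidin-XL665 (5 nM final). Compounds were titrated 92 nM to 58 uM; 60 min at room temperature.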
TDP43 rescue: TDP-43 toxicity inhibition in yeast; TDP-43 expressing yeast growth rescue, BacTiter-Glo, 24 h; Potency, µM (highest dose often 46.1 µM), for inactives: top-dose growth rescue (activation), most hits filed as activators; 410,000 tested, 1.8% active; also: % of control where 0% means no effect; nearly all actives have a fitted effect of over 50% in size
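Growth rescue of TDP-43-toxic yeast measured as ATP luminescence (BacTiter-Glo). Cells grown to mid-log in raffinose, induced in galactose at OD600=0.02, exposed to compound 24 hr at 30 deg C.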
GRP78 ERSR act: inducers of ER stress response in human glioma cells. 420,000 tested, 0.02% active. Potency, µM, for inactives: at the top dose activation, most hits filed as activators. U87-MG GRP78 promoter luciferase reporter, 16 h. AID 602332; also: series mostly up to about 76 µM; % of control where 0% means no effect; nearly all actives have a fitted effect of over 35% in size
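ERSR induction read as luciferase luminescence (Bright-Glo, 10 min at room temperature) in stably transfected human U87-MG glioma cells exposed to compounds for 16 h, using GRP78 as sensor.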
Starred values were filed as active, the others as inactive; i = inactive; ? = inconclusive; . = not tested or not shown; [ ] = another dose, or the depositor's remark. Sampled rows, rich in hits. Any-hit rate of the full collection: about 2%. Unless noted, calls follow the shape of the dose curve; as a rule, active = well fitted curve in the direction sought with a large enough effect; inconclusive = small, poorly fitted or top-dose-only effect, or another doubt; inactive = no such curve, though single readings can be large; an effect the other way counts as inactive or inconclusive. Potency is read from the fitted curve at half-maximal effect.

SMILES	aSyn rescue	Abeta rescue	FUS suppressor	MBNL1 CUG block	TDP43 rescue	GRP78 ERSR act
O=C(NC1CCSc2ccccc21)c1cccc([N+](=O)[O-])c1 (configuration not stated)	0%	i	i	?	13µM*	7%
Fc1cccc(Cl)c1CSc1nnc(-c2ccncc2)o1	-9%	i	i	-6%	13µM*	10%
COc1ccc(CCNC(=O)C2CC(=O)N(c3ccc(Br)cc3)C2)cc1OC (configuration not stated)	-5%	i	i	-7%	-15%	0%
COc1ccc(-c2ccc(C(=O)N(C)Cc3csc(C)n3)c(N3CCC(N4CCc5ccccc5C4)CC3)n2)cc1	.	.	.	.	.	-4%
CCOC(=O)CC[C@H]1CC[C@]2(CCCN(C(=O)C3CCCC3)C2)O1	.	.	i	.	.	.
CC1(C(=O)Nc2ccc3c(c2)OCCO3)CCN1C(=O)c1ccccc1CCc1ccccc1 (configuration not stated)	2%	i	i	.	14µM*	-2%
Cc1ccc(NC(=O)[C@@H]2CC(=O)O[C@@H]2c2ccccc2)cc1C	.	.	i	.	.	.
COc1cnc(-c2ccccn2)nc1Sc1ccccc1Cl	3%	11µM*	i	4%	?	4%
CCC(=NCc1ccc(Cl)c(Cl)c1)c1nc(-c2ccco2)oc1O	9%	i	i	-3%[11.5 µM]	14µM*	-3%
CCOc1ccc(CNC(=O)c2c(C)nn(-c3ccc(F)cc3)c2-n2cccc2)cc1	-4%	i	i	.	14µM*	-5%
C[C@@H]1CN(Cc2ccc3c(c2)CN(Cc2cccn2-c2cccnc2)CCO3)C[C@H](C)O1	.	.	.	.	.	-5%
Cc1cc(F)ccc1S(=O)(=O)Nc1ncnc2sc3c(c12)CCC3	9%	i	i	8%	20µM*	-3%
Cc1noc(C)c1C(=O)N1CCC2(CCCN(C(c3ccccc3)c3ccccc3)C2)CC1	.	.	.	.	.	28µM*
COc1ccc(CCN=c2c([N+](=O)[O-])nn(-c3cccc(C)c3)n2O)cc1OC	-1%	i	i	?	18µM*	-3%
CC(=O)OC1CCC2(C)C(=CCC3C2CCC2(C)C(C(C)=O)CCC32)C1 (configuration not stated)	.	.	.	.	.	-2%
O=C(NCCc1ccccc1)c1nc2ncccn2n1	-1%	i	i	6%	-8%	-1%
CCc1ccc(N=c2c([N+](=O)[O-])nn(-c3ccc4c(c3)OCCO4)n2O)cc1	0%	?	i	?	20µM*	2%
CC(O/N=C(\N)c1ccccc1)C(=O)Nc1cccc(C(F)(F)F)c1 (configuration not stated)	-8%	i	i	.	13µM*	-3%
N#Cc1cccc(NC(=O)OCCN2C(=O)CCC23CCC(c2ccc(Cl)cc2)CC3)c1 (configuration not stated)	.	.	i	.	.	.
O=C(O)c1ccc(SCc2ccccc2)nc1	7%	i	i	.	13µM*	-4%
COc1cc2c(NC3CCN(C)CC3)nc(N3CCCN(C)CC3)nc2cc1OCCCN1CCCCC1	4%	.	.	.	.	-6%
Cc1cc(C(=O)NCc2nc(-c3cccc(NC(=O)c4ccccc4)c3)oc2C)nc(C)n1	.	.	.	.	.	-2%
O=C(c1cccs1)N1CC[C@H]2[C@H](CCCN2Cc2ccc(F)cc2)C1	.	.	i	.	.	.
Clc1ccc(CN2CCN(N=Cc3ccncc3)CC2)cc1	.	.	i	.	.	.
CCN(CC)c1ncnc2c1ncn2[C@H]1CN(Cc2ccc(-c3ccccc3)cc2)C[C@@H](CO)O1	?	i	28µM*	.	2%	-4%
SMILES	aSyn rescue	Abeta rescue	FUS suppressor	MBNL1 CUG block	TDP43 rescue	GRP78 ERSR act
Oc1cccc2c(CC(O)c3c[nH]c4ccccc34)ccnc12 (configuration not stated)	.	.	.	.	.	2%
CCN1CCCCC(NC(=O)c2cccc(C(F)(F)F)c2)C1=O (configuration not stated)	.	.	i	.	.	.
COc1ccc(C=Nn2c(-c3ccc(F)cc3)n[nH]c2=S)cc1OCc1ccccc1	.	.	i	.	.	.
Cc1ccc(/C=N\NC(=O)COc2ccc(C)cc2[N+](=O)[O-])cc1	11%	i	i	9%	-18%[0.397 µM]	-1%
COC(=O)C1CCN(C(=O)COc2ccc(Cl)cc2)CC1	3%	i	i	5%	1%	-10%
FC(F)(F)c1ccccc1NC(=S)OC1CCC12CCC(c1ccccc1)CC2 (configuration not stated)	.	.	i	.	.	.
CCCCc1ccc2nc(NC(=O)c3cccs3)sc2c1	.	.	i	.	.	.
O=C(NCc1ccccn1)C1Nc2ccc(OC(F)(F)F)cc2C2C=CCC12 (configuration not stated)	-3%	i	i	.	18µM*	0%
Cc1n[nH]c(C)c1N=Nc1ccc(Br)cc1	-19%	i	i	?	3.5µM*	8%
O=S(=O)(NCCOc1ccccc1F)c1ccc(Cl)cc1F	5%	i	i	.	22µM*	-2%
CCCn1c(NC(=O)c2ccccc2)nc(Cc2ccccc2)c1Cc1ccccc1	.	.	i	.	.	.
Cc1cc(C(=O)CSc2cccc[n+]2[O-])c(C)n1-c1ccc(Br)cc1	.	.	.	-5%	.	.
COCCNc1oc(COc2cccc(C)c2)nc1C#N	-4%	i	i	1%	1%	1%
O=C(OC12CCCN(C1)/C(=C/c1ccc(Cl)cc1)C2)c1cccc(F)c1 (configuration not stated)	.	.	i	.	.	.
O=C(COc1ccc(Cl)cc1)c1ccc(O)cc1O	-8%	i	i	-5%	-22%	3%
CCCCCCCCCC[n+]1ccc(/C=C/c2ccc(N(C)C)cc2)c2ccccc21	-76%	.	.	.	.	-11%
O=C1Cc2ccccc2C(=O)N1Cc1cccc(Cl)c1	0%	i	i	-15%	13µM*	-5%
CCn1c(SCc2nc(-c3ccccc3)no2)nnc1-c1ccco1	2%	i	i	-10%	18µM*	2%
Cc1ccc(N2C(=O)[C@@H]3CSC(c4ccc(F)cc4)N3C2=O)cc1 (some centres not stated)	.	i	i	.	?	-2%
NC(=O)C1CCN(c2nc(-c3ccc4c(c3)OCCCO4)cs2)CC1	.	.	25µM*	.	.	.
Brc1ccc2c(ccc[n+]2CCc2ccccc2)c1	.	.	.	.	.	-1%
c1cc2c3c(c1)CCC[N+]3(C1CCCCC1)CCC2	.	.	.	.	.	-3%
Cc1cc(=O)oc2cc(OCCCC[n+]3ccccc3)ccc12	-12%	i	i	-1%	-10%	0%
COc1ccc(S(=O)(=O)NC(=O)C2(C)CCN2C(=O)C(C)(C)c2ccccc2)cc1 (configuration not stated)	7%	i	i	.	14µM*	-4%
N#Cc1c(-c2ccncc2)cc(-c2ccc(F)cc2)nc1N	1%	5.6µM*	i	18%	6%	-4%
